Screens: PubChem BioAssay, National Center for Advancing Translational Sciences (NCATS)
A selection: hits, their analogues and other compounds. The true share with any hit is near 3.9%.
BRCA1 expr act: increases BRCA1 expression | actives 1.1% (n = 380,000) | MCF7-BRCA1-FFLuc reporter, luminescence, 48 h; response scale: scaled: vehicle 0%, 10 µM genistein 100% | Potency, µM (highest dose often 46.1 µM), inactives show at the top dose activation, actives largely listed as activators | AID 624202; note: nearly all actives have a fitted effect of over 80% in size
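Reporter cells (MCF7, BRCA1 promoter-firefly luciferase) received library compounds across a concentration series for 48 h. End-point luminescence was measured and concentration-effect curves derived after normalization.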
VDR inhibitor: blocks the human vitamin D receptor; P11473; VDR-SRC2-3 peptide fluorescence polarization, 2 h; Potency, µM, without a hit: max response, negative = inhibition, usual class: inhibitors; actives 0.93% (n = 400,000); note: % is set by controls: 0 for no effect and ±100 for the full control effect
Target sequence (P11473 whole entry, looked up): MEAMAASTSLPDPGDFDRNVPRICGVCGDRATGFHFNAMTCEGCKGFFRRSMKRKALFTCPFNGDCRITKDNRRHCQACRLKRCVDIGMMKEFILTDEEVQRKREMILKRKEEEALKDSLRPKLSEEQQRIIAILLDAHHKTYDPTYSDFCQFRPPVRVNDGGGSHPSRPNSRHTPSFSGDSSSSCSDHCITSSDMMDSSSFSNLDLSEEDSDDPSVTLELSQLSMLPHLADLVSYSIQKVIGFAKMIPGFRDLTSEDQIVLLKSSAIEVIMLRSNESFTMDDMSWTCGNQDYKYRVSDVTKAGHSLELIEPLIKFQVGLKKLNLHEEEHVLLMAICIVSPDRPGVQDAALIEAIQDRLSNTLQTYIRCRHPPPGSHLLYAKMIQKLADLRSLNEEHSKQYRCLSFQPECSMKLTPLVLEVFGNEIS
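FP read-out; VDR + SRC2-3 coactivator peptide; 23 nl compound by pintool; 2 h RT incubation; reagents held at 4 deg C, protected from light.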
PLK1 PBD inh: PLK1 (human) polo-box domain binding inhibition; Potency, µM, for inactives: max response, negative = inhibition, usual class: inhibitors; Plk1 PBD binding of FITC phosphopeptide, fluorescence polarization; actives 2.8% (n = 360,000); P53350; note: series mostly up to about 57 µM; % is set by controls: 0 for no effect and ±100 for the full control effect; nearly all actives have a fitted effect of over 65% in size
Tb PFK inh: blocks T. brucei phosphofructokinase; O15648; T. brucei PFK, ADP-Glo luminescence; Potency, µM (series often up to 57.5 µM), inactives show at the highest dose activity, negative = inhibition, hits mostly inhibitors; actives 0.17% (n = 330,000); AID 485367;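 note: 0% = uninhibited 1x PFK enzyme wells and -100% = no-enzyme wells; nearly all actives have a fitted effect of over 60% in size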
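Activity is normalized to no-enzyme wells (full inhibition) and 1.25 nM enzyme wells (no inhibition). Reaction: 0.5 mM F6P, 0.1 mM ATP, 45 min RT, ADP-Glo luminescence; concentration-response curves fitted and classed by quality.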
Active calls of the source: *; ? = inconclusive; / = no result given; [ ] = another dose, or the depositor's remark. Calls come from the whole dose curve; as a rule, active = well fitted curve in the direction sought with a large enough effect; inconclusive = small, poorly fitted or top-dose-only effect, or another doubt; inactive = no such curve, though single readings can be large; an effect the other way counts as inactive or inconclusive. Potency is the fitted concentration of half-maximal effect.

SMILES	BRCA1 expr act	VDR inhibitor	PLK1 PBD inh	Tb PFK inh
CCCCN(C)CCNC(=O)c1cc(-c2cccnc2)nc2ccc(S(=O)(=O)N3CCC(C)CC3)cc12	-17%	?	27µM*	-2%
Cc1nn2c(=O)cc(COC(=O)C(c3ccccc3)c3ccccc3)nc2s1	-10%	1%	/	/
O=C(Oc1ccc(C(=S)N2CCOCC2)cc1Cl)c1ccccc1F	16%	-29%	?	-4%
COc1ccc(C(=S)N2CCCC2)cc1OC	-3%	2%	-3%	-1%
CC(=O)OCCCNc1cc(Sc2nc3ccccc3s2)c2nonc2c1[N+](=O)[O-]	-18%	?	2.1µM*	?
O=c1[nH]c(=O)c2nc3c4ccccc4c4ccccc4c3nc2[nH]1	-9%	-24%	21µM*	-1%
Oc1ccc(Br)cc1/C=N/n1c(-c2ccccc2)n[nH]c1=S	-2%	-17%	?	-3%
CCC(=O)NCCc1nc2cc(NC(=O)COc3ccccc3)ccc2n1C	8.9µM*	10%	-14%	-22%
COc1ccc(NS(=O)(=O)c2cc3[nH]c(=O)c(=O)[nH]c3cc2C)cc1Cl	/	6%	/	/
Cc1ccc(S(=O)(=O)c2nc(C)oc2N2CCOCC2)cc1	-23%	-17%	21µM*	5%
CC(Sc1nc(-c2ccccc2)cc(C(F)(F)F)n1)C(=O)O (centres undefined)	0%	-23%	27µM*	0%
CCOc1ccc(C(=S)NC2CCCCC2)cc1OC	19%	50µM*	9.5µM*	-3%
COc1cc(/C=C/c2nc3ccccc3c(=O)[nH]2)ccc1OC(F)F	3.2µM*	7%	-1%	1%
Clc1ccccc1-c1nc(-n2ccnc2)c2ccccc2n1	/	56µM*	/	/
CCC(=O)NCCc1nc2cc(NC(=O)c3cccc([N+](=O)[O-])c3)ccc2n1C	3.2µM*	-16%	4%	-13%
Cc1nc(-c2ccccn2)nc(SCC(=O)c2ccccc2)c1Cl	-29%	-12%	?	-4%
COc1ccc(-c2nc3sc(CCNC(=O)c4ccccc4C)c(C)n3n2)cc1	29%	5%	/	/
CC(C)c1ccc(N=c2c([N+](=O)[O-])nn(-c3ccc4c(c3)OCCO4)n2O)cc1	10%	5%	-9%	-4%
Cc1cc(/C(N)=N/OC(=O)c2cccc(Cl)c2)no1	32%	-1%	-8%	2%
COc1ccc(CNCCNC(=O)c2nonc2N)cc1OC	-15%	1%	-10%	-3%
CC(Sc1ccc2nnc(-c3ccc(F)cc3)n2n1)C(=O)O (centres undefined)	1%	?	27µM*	1%
CCN(Cc1ccccc1)C(=O)CCc1nnc(CCCc2ccccc2)o1	11µM*	?	1%	-3%
N#CC1C(=O)c2ccccc2C1c1ccccc1 (centres undefined)	-39%	45µM*	30µM*	/
O=C(NCc1cccc(C(F)(F)F)c1)C1C(=O)Nc2ccccc2C(=O)N1Cc1ccccc1 (centres undefined)	/	/	-17%	/
CCOC(=O)c1nnc2cc(-c3ccc(Br)cc3)nn2c1C	27%	6%	-1%	11%
SMILES	BRCA1 expr act	VDR inhibitor	PLK1 PBD inh	Tb PFK inh
O=C(CSc1nc2ccccc2c(=O)n1CCC(=O)NC1CCCCC1)Nc1ccccc1Cl	/	4%	/	/
Cc1ccsc1/C=N\NC(=O)c1cc(C(C)(C)C)[nH]n1	5µM*	-20%	-11%	-7%
Cn1nc(-c2ccc(Cl)cc2)c2cc(C(=O)NC3CC3)sc21	-64%	?	30µM*	-2%
Nn1c(Cc2ccc(Br)cc2)n[nH]c1=S	0%	89µM*	12µM*	-24%
O=C(CCNC(=O)c1ccccc1)Nc1cccnc1	-8%	-11%	27µM*	-9%
C=C(C)CSc1nnc(-c2cccc(Cl)c2)n1N	13µM*	9%	-4%	-1%
O=C1CCCC(=O)N1c1ccc(O)cc1	-4%	-7%	?	0%
Cc1cccc(OCc2nc3ccccc3c(=O)n2N)c1	?	8%	24µM*	-2%
CCOC(=O)c1c(NC(=O)CCN2CCOCC2)sc(C)c1-c1ccccc1	-3%	-13%	-14%	-3%
COc1ccc(NC(=O)c2cc(C)on2)cc1	7.1µM*	-16%	2%	-2%
CN(C)c1nc(NCc2ccccc2)nc(N/N=C/c2cccc(Br)c2)n1	-41%	?	12µM*	0%
CCN(c1ccccc1)S(=O)(=O)c1csc(C(N)=O)c1	-10%	-16%	27µM*	2%
